# Several values for one entry are separate records, joined by “and”; a condition that tells them apart may be missing. Equal values may be shown once. Inconclusive results are not listed. Where a call stands in place of a potency, no number is given. Activity calls are given as the source filed them. Unless noted, calls come from the whole dose curve; as a rule, active = well fitted curve in the direction sought with a large enough effect; inconclusive = small, poorly fitted or top-dose-only effect, or another doubt; inactive = no such curve, though single readings can be large; an effect the other way counts as inactive or inconclusive.
# Tests used:
# [1] = Primary qHTS for small molecule stabilizers of the endoplasmic reticulum resident proteome: Secreted ER Calcium Modulated Protein (SERCaMP) assay (AID 1508630); details: SH-SY5Y GLuc-SERCaMP (Gaussia luciferase released on ER calcium loss) secretion, thapsigargin, luminescence; series mostly up to 38.4 µM
# Method in brief: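 GLuc-SERCaMP-expressing SH-SY5Y cells, pretreated 16 h with compound, are challenged with thapsigargin to empty ER calcium stores; after 4 h, coelenterazine is added directly to the medium and luminescence is imaged.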
# [2] = Primary qHTS for inhibitors of nuclear receptor binding SET domain protein 2 (NSD2) in an isogenic RCH-ACV NSD2 p.E1099K mutant (9B) (AID 1645876); details: RCH-ACV NSD2 E1099K (9B) viability, CellTiter-Glo, 72 h; series mostly up to 44.9 µM; note: nearly all actives have a fitted effect of over 70% in size; note: potency is the fitted concentration of half-maximal effect
# [3] = Primary qHTS for inhibitors of nuclear receptor binding SET domain protein 2 (NSD2) in an RCH-ACV wild type WT cells (2C) (AID 1645877); details: RCH-ACV (leukaemia line) NSD2 WT (2C) viability, CellTiter-Glo, 72 h; series mostly up to 44.9 µM; note: nearly all actives have a fitted effect of over 70% in size; note: potency is the fitted concentration of half-maximal effect
# [4] = target: Catechol O-methyltransferase (Homo sapiens) (UniProt P21964); assay: Confirmatory Screen for Target Class Profiling of Small Molecule Inhibitors of Methyltransferases (AID 1745852); details: MTase-Glo luminescence, SAH detection, recombinant enzyme; measured here: COMT max response; stronger effect = lower value
# [5] = target: Guanidinoacetate N-methyltransferase (Homo sapiens) (UniProt Q14353); assay: as above; details: MTase-Glo luminescence, SAH detection, recombinant enzyme; activity change, negative = inhibition: at 57.3 µM (top of the series) unless noted
# [6] = target: Nicotinamide N-methyltransferase (Homo sapiens) (UniProt P40261); assay: as above; details: MTase-Glo luminescence, SAH detection, recombinant enzyme; measured here: NNMT max response; stronger effect = lower value
# [7] = target: Phenylethanolamine N-methyltransferase (Homo sapiens) (UniProt P11086); assay: as above; details: MTase-Glo luminescence, SAH detection, recombinant enzyme; measured here: PNMT max response; stronger effect = lower value
# [8] = NCATS anti-infectives library activity on HEK293 viability as a counter-qHTS vs the C. elegans viability qHTS (AID 1745854); details: HEK293 viability counter-screen; series mostly up to 41.8 µM;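 note: HEK293 cells exposed to compounds for 24 hr before the viability read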
# Method in brief: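 Compounds were acoustically plated (several concentrations, 1:5, final up to 41.7 uM), then 1500 HEK293 cells added per well and incubated 24 hr at 37C, 5% CO2. CellTiter-Glo was added and luminescence read after 10 min.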
# [9] = A High-Content qHTS Against Drug Library for the Identification of Small Molecules that Inhibit DYT1 Early Onset Primary Dystonia-Associated Cell Pathology (AID 1645839; calls by dose curve); details: HEK293 Flp-In EGFP-delE TorsinA, punctate imaging, 48 h; series mostly up to 46.1 µM
# Method in brief: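 In this high-content image screen, delE TorsinA mislocalization in inducible Flp-In 293 cells is scored as %pathology, with cell count serving as the counterscreen. Compound exposure lasts 48 h under tetracycline induction in reduced-serum medium.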
# [10] = target: Papain (Carica papaya) (UniProt P00784); assay: Primary qHTS assay for inhibitors of the protease papain (AID 1645873); details: papain Z-FR-AMC cleavage, AMC fluorescence; series mostly up to 49.8 µM;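 note: papain turnover of Z-FR-AMC read as the AMC fluorescence gain over 10 min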
# [11] = target: Cytochrome P450 2C9 (Homo sapiens) (UniProt P11712); assay: Cytochrome P450 family 2 subfamily C member 9 (CYP2C9) small molecule antagonists: luciferase biochemical (cell-free) qHTS assay (AID 1645842; active = well fitted curve in the direction sought with a large enough effect in the repeat runs; an effect the other way counts as inactive or inconclusive; note: nearly all actives have a fitted effect of over 55% in size; note: potency is the fitted concentration of half-maximal effect); details: P450-Glo CYP2C9 enzyme assay, luciferin luminescence; series mostly up to 57.4 µM
# Method in brief: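 Luminescence, after 20 min with luciferin detection reagent, reflected CYP2C9 turnover during a 1 h NADPH-driven reaction at 37C. Enzyme-substrate mix contained 0.4% bovine serum albumin and was preincubated with compound 10 min at room temperature.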
# [12] = target: Rap guanine nucleotide exchange factor 3 (Homo sapiens) (UniProt O95398); assay: Confirmatory qHTS for antagonist of cAMP-regulated guanine nucleotide exchange factor 3 (EPAC1) (AID 1645880); details: EPAC1 Rap1B-BODIPY-GDP exchange, fluorescence; series mostly up to 115 µM; note: nearly all actives have a fitted effect of over 55% in size
# Method in brief: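 Nucleotide exchange uses 100 nM EPAC1, 250 nM RAP1B-BODIPY-GDP and 50 uM GDP, with compounds in a concentration-titration series. After 5 min at room temperature, fluorescence (480 nm ex/540 nm em) is read every 5 min for 30 min. Data are normalized to control ATA and DMSO.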
# [13] = target: Rap guanine nucleotide exchange factor 3 (Homo sapiens) (UniProt O95398); assay: Confirmatory qHTS for agonist of cAMP-regulated guanine nucleotide exchange factor 3 (EPAC1) (AID 1645881); details: EPAC1 Rap1B BODIPY-GDP exchange fluorescence, 100% = cAMP control response; series mostly up to 154 µM;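 note: EPAC1 catalysed release of BODIPY-GDP from Rap1B seen as fluorescence loss; nearly all actives have a fitted effect of over 75% in size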
# [14] = target: Rap guanine nucleotide exchange factor 4 (Homo sapiens) (UniProt Q8WZA2); assay: Confirmatory qHTS for agonist of cAMP-regulated guanine nucleotide exchange factor 4 (EPAC2) (AID 1645884); details: EPAC2 GEF activity, Rap1B-BODIPY-GDP fluorescence, percent relative to cAMP agonist control; series mostly up to 154 µM;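 note: nucleotide exchange releases bodipy-GDP from Rap1 and this lowers its fluorescence; nearly all actives have a fitted effect of over 65% in size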
# [15] = target: Cytochrome P450 2D6 (Homo sapiens) (UniProt P10635); assay: Cytochrome P450 family 2 subfamily D member 6 (CYP2D6) small molecule antagonists: luciferase biochemical (cell-free) qHTS assay (AID 1645840; active = well fitted curve in the direction sought with a large enough effect in the repeat runs; an effect the other way counts as inactive or inconclusive; note: nearly all actives have a fitted effect of over 55% in size); details: P450-Glo CYP2D6 enzyme, luciferin luminescence, 1 h; series mostly up to 57.4 µM
# Method in brief: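 P450-Glo luminescent screen: recombinant CYP2D6 enzyme–proluciferin substrate mix preincubated with compound 10 min at room temperature, then NADPH regeneration added for 1 h at room temperature. Detection reagent added for 20 min; luciferin light read as relative luminescence units.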
# Chain of Cytochrome P450 2C9 (Homo sapiens) (P11712 whole entry, looked up): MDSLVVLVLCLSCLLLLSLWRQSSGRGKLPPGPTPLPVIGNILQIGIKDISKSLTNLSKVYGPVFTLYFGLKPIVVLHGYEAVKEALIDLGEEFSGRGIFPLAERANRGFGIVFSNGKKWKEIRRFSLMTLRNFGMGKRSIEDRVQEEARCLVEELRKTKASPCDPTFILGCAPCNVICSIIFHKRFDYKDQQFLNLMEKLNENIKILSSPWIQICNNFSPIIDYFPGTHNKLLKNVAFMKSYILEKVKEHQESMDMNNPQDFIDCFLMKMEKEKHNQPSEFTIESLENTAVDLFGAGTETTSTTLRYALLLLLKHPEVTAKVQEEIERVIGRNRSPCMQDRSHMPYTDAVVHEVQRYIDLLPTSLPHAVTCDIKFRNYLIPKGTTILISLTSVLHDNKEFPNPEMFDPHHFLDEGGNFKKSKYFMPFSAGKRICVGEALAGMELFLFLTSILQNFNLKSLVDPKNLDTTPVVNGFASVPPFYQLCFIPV
# Chain of Rap guanine nucleotide exchange factor 3 (Homo sapiens) (O95398 whole entry, looked up): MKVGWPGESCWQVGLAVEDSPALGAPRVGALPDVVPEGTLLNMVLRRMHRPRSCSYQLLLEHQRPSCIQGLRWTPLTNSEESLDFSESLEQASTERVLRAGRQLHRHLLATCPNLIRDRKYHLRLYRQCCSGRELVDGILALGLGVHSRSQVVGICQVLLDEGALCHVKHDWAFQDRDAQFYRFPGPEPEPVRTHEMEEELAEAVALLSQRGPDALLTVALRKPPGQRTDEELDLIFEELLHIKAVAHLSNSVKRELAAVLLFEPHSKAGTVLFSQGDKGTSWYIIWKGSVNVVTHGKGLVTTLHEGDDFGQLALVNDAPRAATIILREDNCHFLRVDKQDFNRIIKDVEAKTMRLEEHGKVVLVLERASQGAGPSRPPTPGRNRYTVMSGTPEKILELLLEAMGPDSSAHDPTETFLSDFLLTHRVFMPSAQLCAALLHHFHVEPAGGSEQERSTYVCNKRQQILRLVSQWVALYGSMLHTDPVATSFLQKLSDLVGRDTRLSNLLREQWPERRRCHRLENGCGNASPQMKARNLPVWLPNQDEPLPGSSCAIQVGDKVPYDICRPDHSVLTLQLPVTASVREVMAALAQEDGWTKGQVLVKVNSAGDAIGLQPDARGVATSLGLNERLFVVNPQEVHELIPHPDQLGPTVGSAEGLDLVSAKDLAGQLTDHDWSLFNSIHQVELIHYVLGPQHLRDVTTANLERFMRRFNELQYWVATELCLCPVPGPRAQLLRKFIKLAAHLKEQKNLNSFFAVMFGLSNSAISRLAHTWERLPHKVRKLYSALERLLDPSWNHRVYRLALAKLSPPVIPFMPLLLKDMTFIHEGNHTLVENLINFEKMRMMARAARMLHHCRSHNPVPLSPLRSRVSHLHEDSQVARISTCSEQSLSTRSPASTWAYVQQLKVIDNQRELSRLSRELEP
# Chain of Nicotinamide N-methyltransferase (Homo sapiens) (P40261 whole entry, looked up): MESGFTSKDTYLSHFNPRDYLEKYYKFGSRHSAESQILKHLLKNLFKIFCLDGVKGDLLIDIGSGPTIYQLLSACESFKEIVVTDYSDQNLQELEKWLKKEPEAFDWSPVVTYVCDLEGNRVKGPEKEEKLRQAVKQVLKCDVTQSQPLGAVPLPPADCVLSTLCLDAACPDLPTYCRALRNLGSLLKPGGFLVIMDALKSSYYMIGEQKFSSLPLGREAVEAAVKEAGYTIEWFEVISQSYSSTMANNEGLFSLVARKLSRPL
# Chain of Phenylethanolamine N-methyltransferase (Homo sapiens) (P11086 whole entry, looked up): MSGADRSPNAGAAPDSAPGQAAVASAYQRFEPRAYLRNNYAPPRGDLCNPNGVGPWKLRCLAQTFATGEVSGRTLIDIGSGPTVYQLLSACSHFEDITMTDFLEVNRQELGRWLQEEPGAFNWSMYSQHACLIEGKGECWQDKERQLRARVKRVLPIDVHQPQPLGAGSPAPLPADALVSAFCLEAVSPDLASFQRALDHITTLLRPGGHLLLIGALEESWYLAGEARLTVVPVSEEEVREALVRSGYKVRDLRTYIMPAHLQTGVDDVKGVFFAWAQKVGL
# Chain of Catechol O-methyltransferase (Homo sapiens) (P21964 whole entry, looked up): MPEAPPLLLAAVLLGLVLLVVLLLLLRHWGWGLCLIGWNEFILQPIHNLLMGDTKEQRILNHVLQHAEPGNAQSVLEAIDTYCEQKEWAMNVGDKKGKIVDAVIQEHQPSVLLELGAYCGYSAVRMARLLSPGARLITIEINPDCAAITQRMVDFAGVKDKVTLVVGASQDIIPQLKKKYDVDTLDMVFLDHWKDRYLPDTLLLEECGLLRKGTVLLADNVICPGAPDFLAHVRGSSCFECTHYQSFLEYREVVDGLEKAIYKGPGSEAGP
# Chain of Rap guanine nucleotide exchange factor 4 (Homo sapiens) (Q8WZA2 whole entry, looked up): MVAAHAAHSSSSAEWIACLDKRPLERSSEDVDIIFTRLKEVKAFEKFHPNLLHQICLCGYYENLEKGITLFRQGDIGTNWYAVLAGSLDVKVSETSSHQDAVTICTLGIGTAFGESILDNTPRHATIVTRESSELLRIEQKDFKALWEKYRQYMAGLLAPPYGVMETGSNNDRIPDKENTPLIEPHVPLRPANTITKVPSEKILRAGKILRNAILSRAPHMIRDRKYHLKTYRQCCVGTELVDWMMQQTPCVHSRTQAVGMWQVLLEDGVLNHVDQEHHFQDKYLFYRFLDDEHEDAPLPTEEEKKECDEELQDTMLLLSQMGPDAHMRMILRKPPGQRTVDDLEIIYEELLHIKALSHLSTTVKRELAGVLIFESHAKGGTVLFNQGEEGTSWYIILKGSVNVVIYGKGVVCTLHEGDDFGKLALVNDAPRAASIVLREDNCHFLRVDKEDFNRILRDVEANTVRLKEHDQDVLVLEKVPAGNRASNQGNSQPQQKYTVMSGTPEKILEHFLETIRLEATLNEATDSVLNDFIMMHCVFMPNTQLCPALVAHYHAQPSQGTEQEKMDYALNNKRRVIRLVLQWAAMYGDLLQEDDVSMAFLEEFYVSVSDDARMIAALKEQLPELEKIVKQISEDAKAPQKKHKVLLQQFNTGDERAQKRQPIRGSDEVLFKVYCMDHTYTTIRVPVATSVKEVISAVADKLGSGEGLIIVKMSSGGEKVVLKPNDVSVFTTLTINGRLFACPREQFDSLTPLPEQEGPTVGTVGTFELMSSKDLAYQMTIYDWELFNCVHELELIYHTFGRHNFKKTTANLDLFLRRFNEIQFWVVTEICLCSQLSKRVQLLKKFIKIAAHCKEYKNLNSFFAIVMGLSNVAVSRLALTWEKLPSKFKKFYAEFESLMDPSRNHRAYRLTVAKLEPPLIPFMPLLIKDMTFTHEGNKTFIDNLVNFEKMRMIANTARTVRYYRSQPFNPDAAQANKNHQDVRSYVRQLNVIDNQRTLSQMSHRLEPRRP
# Chain of Cytochrome P450 2D6 (Homo sapiens) (P10635 whole entry, looked up): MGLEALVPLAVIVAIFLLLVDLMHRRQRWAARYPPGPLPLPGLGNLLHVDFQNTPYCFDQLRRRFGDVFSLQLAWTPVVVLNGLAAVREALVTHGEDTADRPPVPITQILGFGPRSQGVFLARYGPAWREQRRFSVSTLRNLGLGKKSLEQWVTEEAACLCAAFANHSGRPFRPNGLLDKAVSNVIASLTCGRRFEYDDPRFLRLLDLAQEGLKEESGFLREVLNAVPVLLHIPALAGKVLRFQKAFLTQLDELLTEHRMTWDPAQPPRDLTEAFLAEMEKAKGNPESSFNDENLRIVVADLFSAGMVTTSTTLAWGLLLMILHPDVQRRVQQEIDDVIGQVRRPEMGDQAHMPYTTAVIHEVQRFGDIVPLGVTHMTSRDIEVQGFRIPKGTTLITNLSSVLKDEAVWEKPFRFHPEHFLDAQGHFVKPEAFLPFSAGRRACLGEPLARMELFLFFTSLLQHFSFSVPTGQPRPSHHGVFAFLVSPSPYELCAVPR
# Chain of Papain (Carica papaya) (P00784 whole entry, looked up): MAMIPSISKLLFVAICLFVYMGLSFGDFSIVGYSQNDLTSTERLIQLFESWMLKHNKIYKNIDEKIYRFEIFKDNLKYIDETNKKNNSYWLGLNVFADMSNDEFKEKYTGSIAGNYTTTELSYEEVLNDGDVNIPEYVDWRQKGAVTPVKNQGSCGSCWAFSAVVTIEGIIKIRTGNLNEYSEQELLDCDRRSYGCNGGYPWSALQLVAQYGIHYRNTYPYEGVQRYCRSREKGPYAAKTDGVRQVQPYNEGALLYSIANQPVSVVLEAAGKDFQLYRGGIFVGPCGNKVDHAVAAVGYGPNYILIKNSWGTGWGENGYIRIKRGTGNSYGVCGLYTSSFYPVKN
compound,measurement,setting,value
CN(C)Cc1cccc(N=C(c2ccccc2)c2c(O)[nH]c3cc(C(=O)N(C)C)ccc23)c1,Potency,[1],inactive
same,Potency,[2],16.6 µM (active)
same,Potency,[3],14.8 µM (active)
NC(=O)c1cnc(-c2ccc(C3(N)CCC3)cc2)c(-c2ccccc2)c1,Potency,[1],inactive
same,Potency,[2],2.95 µM (active) and 459 nM (active)
same,Potency,[3],11.8 µM (active) and 916 nM (active)
same,activity,[4],-7.58%
same,"activity change, negative = inhibition",[5],0.723%
same,activity,[6],-51.4%
same,activity,[7],-17.2%
Clc1cc(Cl)cc(CNc2ncncc2-c2ccc3c(c2)OCO3)c1,Potency,[1],inactive
same,Potency,[2],13.2 µM (active)
same,Potency,[3],11.8 µM (active)
O=c1cc(CN2CCOCC2)occ1OCCCCCSc1ccnc2cc(C(F)(F)F)ccc12,Potency,[1],inactive
same,Potency,[2],18.6 µM (active) and 9.16 µM (active)
same,Potency,[3],16.6 µM (active) and 18.3 µM (active)
CC(C)C(=O)Oc1ccc(CO)cc1[C@H](CCN(C(C)C)C(C)C)c1ccccc1,Potency,[1],inactive
same,Potency,[2],inactive
same,Potency,[3],inactive
Oc1ccc(C2=Cc3ccc(O)cc3OC2)cc1,Potency,[1],inactive
same,Potency,[2],1.18 µM (active)
same,Potency,[3],1.32 µM (active)
CC#CCn1c(N2CCC[C@@H](N)C2)nc2c1c(=O)n(Cc1nc(C)c3ccccc3n1)c(=O)n2C,Potency,[1],inactive
same,Potency,[2],inactive
same,Potency,[3],inactive
same,outcome,[8],inactive
C=C1C(=O)[C@@]23C(CC[C@@H]1[C@H]2O)[C@@]12CO[C@]3(O)[C@@H](O)[C@@H]1C(C)(C)CC[C@@H]2O (stereo partly drawn),Potency,[1],inactive
same,Potency,[2],2.35 µM (active)
O=C(Nc1c(Cl)cncc1Cl)c1ccc(OC(F)F)c(OCC2CC2)c1,Potency,[1],inactive
same,Potency,[2],inactive
same,Potency,[3],inactive
same,outcome,[8],inactive
CC[C@@]1(O)C[C@H](O[C@H]2C[C@H](N(C)C)[C@H](O[C@H]3C[C@H](O)[C@H](O[C@H]4CCC(=O)[C@H](C)O4)[C@H](C)O3)[C@H](C)O2)c2c(cc3c(c2O)C(=O)c2c(O)cccc2C3=O)[C@@H]1C(=O)OC,Potency,[1],inactive
same,Potency,[2],2.63 µM (active)
same,Potency,[3],1.18 µM (active)
COc1ncc(-c2ccc3nccc(-c4ccnnc4)c3c2)cc1NS(=O)(=O)c1ccc(F)cc1F,Potency,[1],inactive
same,Potency,[2],1.3 nM (active) and 8.3 nM (active)
same,Potency,[3],1.2 nM (active) and 7.4 nM (active)
COc1ccc(-c2nc(N3CCOCC3)c3sc(CN(C)c4ncc(C(=O)NO)cn4)cc3n2)cn1,Potency,[1],inactive
same,Potency,[2],7.3 nM (active) and 29.5 nM (active)
same,Potency,[3],8.2 nM (active) and 33.2 nM (active)
CC(=O)N(C)C1(c2ccccc2)CCN(CCC[C@]2(c3ccc(Cl)c(Cl)c3)CCCN(C(=O)c3ccccc3)C2)CC1,Potency,[1],inactive
same,Potency,[2],7.28 µM (active)
same,activity,[4],-5.14%
same,"activity change, negative = inhibition",[5],0%
same,activity,[6],-62.2%
same,activity,[7],-6.52%
NC1CCC(Nc2nc(Nc3ccc(C(=O)N4CCCCC4)cc3)c3ncn(-c4cccc(F)c4)c3n2)CC1 (stereo not drawn),Potency,[1],inactive
same,Potency,[2],1.84 µM (active)
same,Potency,[3],2.06 µM (active)
Nc1ncnc2c1nc(Cl)n2[C@@H]1O[C@H](CO)[C@@H](O)[C@@H]1O,Potency,[1],inactive
same,Potency,[2],18.6 µM (active)
same,Potency,[3],20.9 µM (active)
Cc1ccc(C(=O)Nc2cccc(C(F)(F)F)c2)cc1Nc1nc(-c2cccnc2)nc2c1cnn2C,Potency,[1],inactive
same,Potency,[2],inactive
same,Potency,[3],inactive
CC(C)NCC(O)COc1cccc2[nH]ccc12 (stereo not drawn),Potency,[9],inactive
same,outcome,[10],inactive
same,Potency,[2],inactive
same,Potency,[3],inactive
COc1ccc(C2Sc3ccccc3N(CCN(C)C)C(=O)C2OC(C)=O)cc1 (stereo not drawn),Potency,[2],inactive
CCNc1cc(NC2CCC(O)CC2)nc(Nc2ccc3c(ccn3Cc3ccccc3)c2)n1 (stereo not drawn),Potency,[3],3.32 µM (active)
COc1ccc(C2CC(c3ccccc3)=NN2c2ccc(S(N)(=O)=O)cc2)cc1 (stereo not drawn),Potency,[11],6.74 µM (active)
COc1cccc([C@@H](C)NCCCc2ccccc2Cl)c1,Potency,[2],18.6 µM (active)
same,Potency,[3],18.6 µM (active)
CN(C[C@@H]1COCCO1)S(=O)(=O)Nc1ccc2ccc3ncc(-c4cnn(C)c4)cc3c(=O)c2c1,Potency,[11],0.477 µM (active)
same,Potency,[2],5.15 µM (active)
COc1cc2nc(-c3ccc(N4CCN(C)CC4)cc3)nc(NCCN3CCOCC3)c2cc1OC,Potency,[2],1.86 µM (active)
CN(C)C1CCN(C(=O)c2ccc(NC(=O)Nc3nc(N4CCOCC4)nc(N4CCOCC4)n3)cc2)CC1,Potency,[2],25.2 nM (active) and 37.2 nM (active)
same,Potency,[3],28.2 nM (active) and 37.2 nM (active)
c1ccc2c(Cc3c[nH]c4ccccc34)c[nH]c2c1,Potency,[1],inactive
same,outcome,[12],inactive
same,outcome,[13],inactive
same,outcome,[14],inactive
C[N+](C)(C)CC(=O)O,Potency,[9],inactive
same,Potency,[15],inactive
same,Potency,[11],inactive
same,Potency,[2],inactive

# Source: PubChem BioAssay (NCATS)
